# Reference: PubChem BioAssay (NCATS)
# Inconclusive results are not listed. Where a call stands in place of a potency, no number is given. The source made the active and inactive calls. Unless noted, calls follow the shape of the dose curve; as a rule, active = well fitted curve in the direction sought with a large enough effect; inconclusive = small, poorly fitted or top-dose-only effect, or another doubt; inactive = no such curve, though single readings can be large; an effect the other way counts as inactive or inconclusive.
# Legend:
# [1] = target: Guanine nucleotide-binding protein G(i) subunit alpha-1 (Homo sapiens) (UniProt P63096); test: qHTS Assay for Inhibitors of RGS12 GoLoco Motif Activity (Green Fluorophore) (AID 879);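 also: negative values mean loss of peptide binding seen as reduced polarization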
# Chain of Guanine nucleotide-binding protein G(i) subunit alpha-1 (Homo sapiens) (P63096 whole entry, looked up): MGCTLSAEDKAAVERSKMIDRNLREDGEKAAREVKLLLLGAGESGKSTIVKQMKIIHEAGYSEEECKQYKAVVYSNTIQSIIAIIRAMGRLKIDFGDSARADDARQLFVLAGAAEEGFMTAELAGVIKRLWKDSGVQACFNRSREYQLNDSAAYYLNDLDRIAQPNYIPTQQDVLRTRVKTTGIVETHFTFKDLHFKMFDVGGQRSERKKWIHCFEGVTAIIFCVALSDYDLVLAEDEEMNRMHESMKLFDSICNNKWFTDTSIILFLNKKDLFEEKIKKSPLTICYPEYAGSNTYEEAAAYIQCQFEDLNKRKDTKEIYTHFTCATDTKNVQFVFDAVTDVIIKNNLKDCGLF
# How it was run: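 A drop in FITC polarization marked displacement of the FITC-tagged RGS12 GoLoco peptide (10 nM) from Gαi1 (50 nM). Compounds were incubated 10 min at room temperature in Tris pH 7.5 buffer containing 150 mM NaCl, 0.1 mM GDP and 0.05% NP40; unlabeled peptide titration served as control.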
# [2] = qHTS Assay for Identification of Small Molecule Antagonists for NFkB Signaling Pathway (AID 895; active = well fitted inhibition curve with a large enough effect in the signal ratio, with a control signal flat, not every such curve was filed as active; the % refers to the signal ratio)
# How it was run: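 Beta-lactamase reporter read-out (460 and 530 nm emission ratio, 405 nm excitation, 2 hrs substrate loading RT) after 5 hr stimulation with 10 pM TNF alpha in compound-treated NFkB-bla ME-180 cells in low-serum medium.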
# [3] = Cellular Toxicity (caspase-3) N2a (AID 665);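 also: compound exposure lasted 16 h at 37 °C before readout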
# How it was run: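 Caspase-3/7 activation measured as luminescence from Caspase-Glo reagent (1 h, room temperature) after 16 h compound exposure of mouse N2a cells. AC50 values from Hill-equation concentration-response, scaled between DMSO and 10 uM staurosporine.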
# [4] = Cellular Toxicity (caspase-3) Renal Proximal Tubule (AID 667);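 also: cells exposed to compound for 16 hours at 37 °C before detection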
# How it was run: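 AC50 derived by standard Hill fit of concentration-response data, normalized between DMSO basal and 10 uM staurosporine as 100% stimulation. Cells: primary rat kidney proximal tubule, 16 h treatment at 37 °C.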
# [5] = target: Cytochrome P450 3A4 (Homo sapiens) (UniProt P08684); test: qHTS Assay for Inhibitors and Substrates of Cytochrome P450 3A4 (AID 884); also: series mostly up to about 57 µM; nearly all actives have a fitted effect of over 50% in size
# Chain of Cytochrome P450 3A4 (Homo sapiens) (P08684 whole entry, looked up): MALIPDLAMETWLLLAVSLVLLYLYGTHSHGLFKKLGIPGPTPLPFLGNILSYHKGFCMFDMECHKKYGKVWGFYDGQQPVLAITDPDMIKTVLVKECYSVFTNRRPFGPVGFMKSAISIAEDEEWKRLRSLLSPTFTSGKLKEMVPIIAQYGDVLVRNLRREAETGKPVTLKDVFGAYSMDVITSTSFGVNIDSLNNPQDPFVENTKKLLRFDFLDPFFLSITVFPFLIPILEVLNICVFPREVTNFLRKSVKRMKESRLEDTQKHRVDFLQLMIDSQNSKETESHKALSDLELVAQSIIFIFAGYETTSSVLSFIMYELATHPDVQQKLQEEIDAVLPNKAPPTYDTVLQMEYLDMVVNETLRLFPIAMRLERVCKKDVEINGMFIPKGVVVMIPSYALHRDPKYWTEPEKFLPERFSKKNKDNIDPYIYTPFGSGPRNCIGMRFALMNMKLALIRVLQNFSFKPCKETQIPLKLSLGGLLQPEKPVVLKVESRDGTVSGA
# How it was run: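 Luminescent readout of luciferin produced by CYP3A4 (20 nM) dealkylation of Luciferin-PPXE, 25 uM (its KM). NADPH-driven reaction ran 60 min at RT after 10 min compound preincubation; data scaled to 57 uM ketoconazole as 100% inhibition.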
# [6] = Confirmation and Secondary Assay for Modulators of Hemoglobin Beta Chain Splicing at IVS2 654 locus (AID 910);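 also: HeLa cells stably carrying EGFP split by mutant beta-globin IVS2-654 intron; per-well total GFP intensity by laser scanning cytometry after 2-day treatment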
# How it was run: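 Readout: per-well total peak green fluorescence (488 nm ex, 500–520 nm em) from objects 5–250 µm, reflecting correct splicing of an EGFP-654 reporter. Compounds were applied for 2 days at 37 °C to overnight-plated HeLa EGFP-654 cells; controls were DMSO and 500 nM IVS2-654 PNA.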
# [7] = target: Cytochrome P450 2C9 (Homo sapiens) (UniProt P11712); test: qHTS Assay for Inhibitors and Substrates of Cytochrome P450 2C9 (AID 883); also: potency is read from the fitted curve at half-maximal effect; nearly all actives have a fitted effect of over 60% in size
# Chain of Cytochrome P450 2C9 (Homo sapiens) (P11712 whole entry, looked up): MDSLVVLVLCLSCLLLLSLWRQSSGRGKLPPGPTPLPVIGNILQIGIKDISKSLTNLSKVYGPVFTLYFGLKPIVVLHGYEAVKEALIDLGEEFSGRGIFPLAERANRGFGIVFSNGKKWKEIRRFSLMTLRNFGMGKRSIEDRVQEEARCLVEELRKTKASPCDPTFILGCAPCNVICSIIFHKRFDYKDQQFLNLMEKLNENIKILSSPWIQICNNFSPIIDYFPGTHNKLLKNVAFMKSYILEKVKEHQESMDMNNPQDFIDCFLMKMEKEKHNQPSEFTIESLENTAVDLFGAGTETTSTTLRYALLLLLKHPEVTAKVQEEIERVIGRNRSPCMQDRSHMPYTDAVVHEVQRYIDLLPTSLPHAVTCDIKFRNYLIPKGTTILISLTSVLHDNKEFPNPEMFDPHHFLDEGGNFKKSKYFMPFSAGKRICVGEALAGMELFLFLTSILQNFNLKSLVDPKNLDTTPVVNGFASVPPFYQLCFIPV
# How it was run: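 Luminescent read-out of deoxyluciferin hydroxylation, normalized to 57uM sulphaphenazole (AC100). Reaction: 10nM enzyme, 100uM Luciferin-H (equal to KM), 25mM KPO4, 10 min compound preincubation, then 60 min with NADPH regeneration, both at 37C.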
# [8] = target: Cytochrome P450 3A4 (Homo sapiens) (UniProt P08684); test: qHTS Assay for Activators of Cytochrome P450 3A4 (AID 885); also: nearly all actives have a fitted effect of over 65% in size
# How it was run: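 CYP3A4 activity: Luciferin-PPXE O-dealkylation, 25uM substrate, 200mM KPO4, RT throughout. Read-out is luciferase luminescence; higher values reflect activation.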
# [9] = target: Cytochrome P450 2C19 (Homo sapiens) (UniProt P33261); test: qHTS Assay for Inhibitors and Substrates of Cytochrome P450 2C19 (AID 899); conditions: recombinant CYP2C19, luciferin-H EGE luminescence; also: potency is read from the fitted curve at half-maximal effect; nearly all actives have a fitted effect of over 60% in size
# Chain of Cytochrome P450 2C19 (Homo sapiens) (P33261 whole entry, looked up): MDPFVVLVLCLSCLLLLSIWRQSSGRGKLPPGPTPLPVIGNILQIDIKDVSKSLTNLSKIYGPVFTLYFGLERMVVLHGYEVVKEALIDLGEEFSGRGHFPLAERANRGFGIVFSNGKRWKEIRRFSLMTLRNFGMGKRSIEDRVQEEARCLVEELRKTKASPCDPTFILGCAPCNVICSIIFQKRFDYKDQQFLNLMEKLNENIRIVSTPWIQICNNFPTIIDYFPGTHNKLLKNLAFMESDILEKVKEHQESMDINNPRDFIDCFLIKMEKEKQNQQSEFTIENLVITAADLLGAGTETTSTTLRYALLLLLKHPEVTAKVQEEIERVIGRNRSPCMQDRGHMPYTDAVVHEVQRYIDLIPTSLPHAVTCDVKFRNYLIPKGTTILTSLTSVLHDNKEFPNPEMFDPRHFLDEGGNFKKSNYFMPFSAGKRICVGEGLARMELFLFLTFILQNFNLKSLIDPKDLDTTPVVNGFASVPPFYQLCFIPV
# How it was run: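 Luminescence readout of luciferin formed from 10uM Luciferin-H EGE (KM level) by 5 nM CYP2C19 in 50mM KPO4. 60 min NADPH-driven reaction at 37C after 10 min compound preincubation; data scaled to 57uM ketoconazole inhibition.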
compound,measurement,setting,value
NC(N)=NCc1cccc(I)c1,outcome,[1],inactive
same,outcome,[2],inactive
O=C(O)c1ccc(S(=O)(=O)N(Cl)Cl)cc1,outcome,[3],inactive
same,outcome,[4],inactive
same,Potency,[5],inactive
same,outcome,[6],inactive
CCN(CC)CCOc1ccc2c(c1)C(=O)c1cc(OCCN(CC)CC)ccc1-2,Potency,[5],inactive
same,outcome,[6],inactive
Oc1c(Cl)cc(Cl)c(Cl)c1Cc1c(O)c(Cl)cc(Cl)c1Cl,outcome,[3],inactive
same,outcome,[4],inactive
same,outcome,[6],inactive
O=C(O)P(=O)(O)O,Potency,[5],inactive
same,outcome,[6],inactive
CC(=O)NCCCCCC(=O)O,Potency,[5],inactive
same,outcome,[6],inactive
COc1cc([C@H]2Oc3cc([C@H]4Oc5cc(O)cc(O)c5C(=O)[C@@H]4O)ccc3O[C@@H]2CO)ccc1O,outcome,[3],inactive
same,outcome,[4],inactive
C=C[C@H]1CN2CC[C@H]1C[C@@H]2[C@@H](O)c1ccnc2ccc(OC)cc12,outcome,[3],inactive
same,outcome,[4],inactive
CCOc1ccc(NC(C)=O)cc1,outcome,[3],inactive
same,outcome,[4],inactive
same,outcome,[6],inactive
CCOc1ccccc1C(N)=O,outcome,[3],inactive
same,outcome,[4],inactive
same,Potency,[5],inactive
CCCCC(CC)COC(=O)c1ccc(N(C)C)cc1 (centres undefined),outcome,[3],inactive
same,outcome,[4],inactive
NC(=O)c1ccccc1O,outcome,[3],inactive
same,outcome,[4],inactive
same,Potency,[5],inactive
same,outcome,[6],inactive
OC[C@H]1O[C@@H]2O[C@H]3[C@H](O)[C@@H](O)[C@@H](O[C@H]4[C@H](O)[C@@H](O)[C@@H](O[C@H]5[C@H](O)[C@@H](O)[C@@H](O[C@H]6[C@H](O)[C@@H](O)[C@@H](O[C@H]7[C@H](O)[C@@H](O)[C@@H](O[C@H]8[C@H](O)[C@@H](O)[C@@H](O[C@H]1[C@H](O)[C@H]2O)O[C@@H]8CO)O[C@@H]7CO)O[C@@H]6CO)O[C@@H]5CO)O[C@@H]4CO)O[C@@H]3CO,outcome,[3],inactive
same,outcome,[4],inactive
same,Potency,[5],inactive
O=c1[nH]c(=O)n([C@H]2C[C@H](O)[C@@H](CO)O2)cc1F,Potency,[5],inactive
CN(C)CCC[C@@]1(c2ccc(F)cc2)OCc2cc(C#N)ccc21,outcome,[1],inactive
same,Potency,[7],3.16 µM (active)
same,Potency,[5],inactive
same,outcome,[8],inactive
same,Potency,[9],3.16 µM (active)
same,outcome,[6],inactive
Oc1ccc(Cl)cc1Cc1cc(Cl)ccc1O,outcome,[3],inactive
same,outcome,[4],inactive
same,outcome,[6],inactive
CC(C)(C)NC[C@H](O)COc1nsnc1N1CCOCC1,outcome,[1],inactive
COc1ccc(C(Cl)=C(c2ccc(OC)cc2)c2ccc(OC)cc2)cc1,outcome,[3],inactive
same,outcome,[4],inactive
same,Potency,[5],inactive
same,outcome,[6],inactive
